The results in this text go back to PubChem BioAssay (NCI).

Test systems include SR leukemia; RPMI-8226 leukemia; OVCAR-8 ovarian; OVCAR-5 ovarian; OVCAR-4 ovarian; SK-OV-3 ovarian; IGROV1 ovarian; OVCAR-3 ovarian; HS 578T breast; NCI/ADR-RES ovarian; T-47D breast; BT-549 breast; MDA-MB-435 melanoma; SW-620 colon; MCF7 breast; HCT-116 colon; HCC-2998 colon; KM12 colon; MDA-MB-468 breast.
Holding throughout (assay): NCI-60 one-dose screen, 48 h (100 = growth as untreated, 0 = no growth, -100 = all killed)
Common to all, as to details: 10 µM

This is part of a sample that, as a whole, favours compounds with a hit. Of some 83,000 tested, about 20% had one in any assay.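 Plates (96-well) were seeded with cells, treated with compound at one concentration, and incubated for 48 hours before percent growth was determined.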 Unmarked numbers belong to inactive results. The source made the active and inactive calls. The calls were made as follows: active = growth percent below 10; inactive = the rest.

On to `COc1ccc(C2N(c3ccc(Br)cc3)N=C(C(C)=O)N2[C@H]2[C@H](OC(C)=O)O[C@H](COC(C)=O)[C@@H](OC(C)=O)[C@@H]2OC(C)=O)cc1` (some centres not stated), for which the growth in the experiment on SR leukemia is 75.9%; with RPMI-8226 leukemia, 41.1%; with OVCAR-8 ovarian it was 78%; in the experiment on OVCAR-5 ovarian it was 85.6%; with OVCAR-4 ovarian, 71.6%; with SK-OV-3 ovarian, 61.4%. For the same compound, the growth is 77.8% in the experiment with IGROV1 ovarian; 73.2% with OVCAR-3 ovarian; 63.3% with HS 578T breast; 62.1% with NCI/ADR-RES ovarian; 52.8% in the experiment on T-47D breast; 91.2% in the experiment on BT-549 breast. Moreover, the growth was 83.7% in the experiment on MDA-MB-435 melanoma; 82.5% in the experiment on SW-620 colon; 62.7% with MCF7 breast; 69% with HCT-116 colon; 75.4% with HCC-2998 colon; 70.6% in the experiment with KM12 colon. Besides, the growth in the experiment with MDA-MB-468 breast is 72.6%.

Turning to `N#Cc1c(NC(=O)c2ccc(C(F)(F)F)cc2C(F)(F)F)sc2c1CCC(=O)C2`, the growth was -11.3% (active) in the experiment with SR leukemia; 2.53% (active) with RPMI-8226 leukemia; -16.9% (active) in the experiment on OVCAR-8 ovarian; -62.3% (active) in the experiment with OVCAR-5 ovarian; -40.8% (active) in the experiment with OVCAR-4 ovarian; -22.2% (active) in the experiment with SK-OV-3 ovarian. For the same compound, the growth in the experiment on IGROV1 ovarian was -3.75% (active); in the experiment on OVCAR-3 ovarian it was -59.5% (active); in the experiment with HS 578T breast it was -5.88% (active); with NCI/ADR-RES ovarian, 1.12% (active); with T-47D breast, -22.7% (active); in the experiment with BT-549 breast, -65.3% (active). The growth with MDA-MB-435 melanoma is -53.6% (active); in the experiment on SW-620 colon, -43.7% (active); with MCF7 breast, -10.6% (active); in the experiment on HCT-116 colon it was 0.663% (active); with HCC-2998 colon it was -2.99% (active); with KM12 colon, -34.2% (active). Moreover, the growth with MDA-MB-468 breast is -79.9% (active).

`O=c1[nH]c2ccccc2cc1CSc1ccc(Nc2nccc(-c3ccc(Cl)cc3)n2)cc1`: the growth in the experiment with SR leukemia was 59.2%; with RPMI-8226 leukemia it was 21.2%; in the experiment with OVCAR-8 ovarian, -52.9% (active); in the experiment with OVCAR-5 ovarian, -19.5% (active); in the experiment with OVCAR-4 ovarian, -76.8% (active); in the experiment with SK-OV-3 ovarian it was -15.1% (active). In addition, the growth was 11% with IGROV1 ovarian; -73.9% (active) in the experiment on OVCAR-3 ovarian; -22.1% (active) with HS 578T breast; -39% (active) in the experiment with NCI/ADR-RES ovarian; -10.3% (active) with T-47D breast; -5.03% (active) in the experiment on BT-549 breast. Moreover, the growth with MDA-MB-435 melanoma is 9.58% (active); with SW-620 colon, 2.67% (active); in the experiment on MCF7 breast it was -5.81% (active); in the experiment with HCT-116 colon, -38.6% (active); in the experiment on HCC-2998 colon it was 14.6%; in the experiment with KM12 colon it was 23%. In addition, in the experiment on MDA-MB-468 breast, the growth was -67.5% (active).

`Cc1ccc(/C(N)=N/c2sc(-c3ccccc3)nc2-c2ccccc2)cc1`: the growth is 63.1% with SR leukemia; 59.9% with RPMI-8226 leukemia; 91.4% with OVCAR-8 ovarian; 84.1% with OVCAR-5 ovarian; 72% in the experiment with OVCAR-4 ovarian; 87.1% in the experiment with SK-OV-3 ovarian. Besides, the growth in the experiment on IGROV1 ovarian was 94.3%; in the experiment on OVCAR-3 ovarian, 84.7%; in the experiment on HS 578T breast, 95%; in the experiment with NCI/ADR-RES ovarian, 89.9%; with T-47D breast, 58.3%; with BT-549 breast, 88.4%. Besides, the growth was 79.6% in the experiment with MDA-MB-435 melanoma; 79.4% with SW-620 colon; 55.9% in the experiment with MCF7 breast; 53.5% in the experiment with HCT-116 colon; 79.8% in the experiment with HCC-2998 colon; 41.4% in the experiment with KM12 colon. Moreover, the growth in the experiment with MDA-MB-468 breast was 75.6%.

For the compound `Cc1cc2nc3c4ccccc4n(CCO)c3nc2cc1C`, the growth with SR leukemia is 27.2%; in the experiment with RPMI-8226 leukemia, 93%; in the experiment on OVCAR-8 ovarian it was 72.7%; in the experiment with OVCAR-5 ovarian it was 103%; in the experiment on OVCAR-4 ovarian it was -43.7% (active); in the experiment with SK-OV-3 ovarian, 81.7%. Besides, the growth in the experiment on IGROV1 ovarian is 58.4%; in the experiment with OVCAR-3 ovarian it was 78.7%; with HS 578T breast, 48.3%; with NCI/ADR-RES ovarian, 62.3%; in the experiment on T-47D breast, 73.5%; in the experiment with BT-549 breast, 78.7%. Also, the growth was 94.6% in the experiment on MDA-MB-435 melanoma; 75.5% in the experiment on SW-620 colon; 52.1% in the experiment with MCF7 breast; 34.4% in the experiment with HCT-116 colon; 123% in the experiment with HCC-2998 colon; 92.2% in the experiment on KM12 colon. Further, in the experiment with MDA-MB-468 breast, the growth was 74.4%.

`Nc1nc2c(F)c(F)c(F)c(F)c2s1`: the growth was 86.5% in the experiment with SR leukemia; 108% with RPMI-8226 leukemia; 99.7% with OVCAR-8 ovarian; 104% in the experiment on OVCAR-5 ovarian; 104% with OVCAR-4 ovarian; 99.5% with SK-OV-3 ovarian. Besides, the growth was 101% with IGROV1 ovarian; 104% with OVCAR-3 ovarian; 100% with HS 578T breast; 104% with NCI/ADR-RES ovarian; 91.3% with T-47D breast; 105% in the experiment with BT-549 breast. For the same compound, the growth in the experiment on MDA-MB-435 melanoma is 101%; in the experiment on SW-620 colon, 106%; with MCF7 breast, 93.7%; with HCT-116 colon, 113%; in the experiment with HCC-2998 colon, 116%; in the experiment on KM12 colon, 99.9%. Also, the growth in the experiment with MDA-MB-468 breast was 97.9%.

`C=C1CCC2C3(C)COC(c4cccc(F)c4)OC3CCC2(C)C1CC(O)C1=CCOC1=O` (configuration not stated): the growth in the experiment with SR leukemia was 40.4%; in the experiment on RPMI-8226 leukemia it was 20.6%; with OVCAR-8 ovarian, 15.1%; in the experiment with OVCAR-5 ovarian it was 76.1%; in the experiment on OVCAR-4 ovarian, 67.1%; with SK-OV-3 ovarian, 108%. Moreover, the growth with IGROV1 ovarian was 61.1%; with OVCAR-3 ovarian, 62.1%; with HS 578T breast, 74.6%; with NCI/ADR-RES ovarian, 4.5% (active); in the experiment on T-47D breast it was 37.9%; in the experiment with BT-549 breast, -4.37% (active). Also, the growth in the experiment on MDA-MB-435 melanoma was 57.7%; in the experiment on SW-620 colon, 6.42% (active); in the experiment with MCF7 breast, 14.2%; with HCT-116 colon it was -7.46% (active); in the experiment on HCC-2998 colon, 63.1%; in the experiment with KM12 colon it was 59.6%. For the same compound, the growth in the experiment on MDA-MB-468 breast is 52.1%.

On to `CCCn1c(=O)c2[nH]c(-c3ccc(OCc4nc5ccc(F)cc5[nH]4)cc3)nc2n(CCC)c1=O`, for which the growth with SR leukemia is 11.8%; in the experiment on RPMI-8226 leukemia, 16.7%; with OVCAR-8 ovarian it was -41.3% (active); in the experiment with OVCAR-5 ovarian, 43.3%; with OVCAR-4 ovarian, -2.86% (active); in the experiment with SK-OV-3 ovarian it was -41.3% (active). Also, the growth was 28.1% with IGROV1 ovarian; 5.45% (active) with OVCAR-3 ovarian; 0.819% (active) in the experiment on HS 578T breast; 64.9% in the experiment with NCI/ADR-RES ovarian; -17.8% (active) with T-47D breast; 6.64% (active) with BT-549 breast. For the same compound, the growth in the experiment with MDA-MB-435 melanoma was 47.8%; with SW-620 colon it was 17.1%; in the experiment with MCF7 breast, 8.76% (active); with HCT-116 colon, 3.12% (active); in the experiment with HCC-2998 colon, 83.2%; in the experiment with KM12 colon, 55.7%. The growth in the experiment with MDA-MB-468 breast was -12.7% (active).
